# Most compounds without a hit are left out; they make up all but 3.3% or so of the library.
# SSB-PriA inh: K. pneumoniae PriA-SSBct interaction inhibition | AlphaScreen SSBct-PriA binding, biotinylated peptide | inhibition, % at 33 µM | 430,000 tested, 0.6% active | AID 1272365; in the data active means inhibition mostly above about 37%, no sharp cut-off; inactive means mostly below about 20%;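 further: plate controls were negative control peptide for no effect and reference peptide for full effect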
# Anthrax LF inh2: inhibitors of Bacillus anthracis lethal factor protease. P15917. 360,000 tested, 0.12% active. multiplex microsphere protease cleavage assay, LF. inhibition, % at 10 µM; further: plate controls were buffer without enzyme for full effect and enzyme alone for no effect
# MazF activator: MazEF (E. coli) toxin RNase activation; P0AE70; FAM/BHQ RNA-DNA oligo cleavage fluorescence, 5 h; activation, % at 20 µM; 350,000 tested, 0.32% active; AID 504720; in the data active means activation above about 50%
# Target sequence (P0AE70 whole entry, looked up): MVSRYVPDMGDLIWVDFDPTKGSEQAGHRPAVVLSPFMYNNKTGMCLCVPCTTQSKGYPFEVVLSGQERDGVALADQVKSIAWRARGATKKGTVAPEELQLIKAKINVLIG
# BoNT-A LC inh2: blocks Botulinum neurotoxin A light chain protease; multiplex microsphere protease substrate cleavage, flow cytometry; AID 588499; inhibition, % at 10 µM; 360,000 tested, 0.17% active; further: plate controls were buffer without enzyme for full effect and enzyme alone for no effect
# Bead autofluor: counter-screen for toxin protease inhibitors: compound fluorescence; fluorescence intensity (test concentration not listed); AID 624483; 360,000 tested, 3.1% active; compound autofluorescence counterscreen, microsphere flow cytometry; active compounds read high; in the data active means fluorescence intensity above about 16000; inconclusive means no clear call, values can overlap the other calls
# BoNT F protease: blocks Botulinum neurotoxin F light chain protease; inhibition, % at 10 µM; 360,000 tested, 0.22% active; Multiplex microsphere protease cleavage assay, flow cytometry; in the data active means inhibition above about 35%, passing the limit was not always enough; inconclusive means no clear call, values can overlap the other calls; further: plate controls were buffer without enzyme for full effect and enzyme alone for no effect
# An asterisk follows results filed as active; ? = inconclusive; · = not tested or not shown. Unless noted, no stated cut-off is given here; in the data, active means inhibition above about 30%; inconclusive means no clear call, values can overlap the other calls; inactive means below that.
SMILES,SSB-PriA inh,Anthrax LF inh2,MazF activator,BoNT-A LC inh2,Bead autofluor,BoNT F protease
Cc1ccc2c(c1)c(/C=C/c1cc[n+](C)cc1)c(C)n2C,6,-4,-962,-24,20045*,-19
CCOC(=O)c1ccc(NC(=O)C2CN(c3ncnc4c3nnn4CC)C2)cc1,1,·,·,·,·,·
COc1ccccc1N1CCN(N=Cc2ccc([N+](=O)[O-])cc2)CC1,-9,·,·,·,·,·
O=S(=O)(NCC1CCCO1)c1ccc(Cl)c(C(F)(F)F)c1 (centres undefined),2,-1,4,?,21968*,4
O=C(NCCN1Cc2ccccc2OCC1=O)c1cc(C2CC2)[nH]n1,-16,·,·,·,·,·
CCOC(=O)c1ccccc1NC(=O)COC(=O)c1ccccc1C(=O)N(C)c1ccccc1,-13,?,0,?,4278,?
COc1ccccc1CC(=O)NCc1ccnc(-c2ccsc2)c1,-8,·,·,·,·,·
CC(C)C(NC(=O)COc1ccc2ccccc2c1)C(=O)N/N=C/C=C/c1ccccc1 (centres undefined),·,2,-9,-1,22567*,-1
O=C(c1snc2c(=O)n(Cc3ccccc3)c(=O)[nH]c12)N1CCc2ccccc2C1,-19,·,·,·,·,·
CN(C(=S)Nc1ccc(F)cc1)C1(c2ccccc2Cl)CCCCC1=O (centres undefined),-2,1,-1,-1,24303*,-3
CCCCOc1ccc(C(=O)Nc2ccc3c(c2)C(=O)NCC3)cc1,-12,·,·,·,·,·
O=C(N1CCOC[C@@H]1CO)C1(c2ccccc2)CCOCC1,-14,·,·,·,·,·
CCCCC(CC)C1OCC(CN2CCCCC2)O1 (centres undefined),-7,-10,4,-8,4297,?
COc1cc(OC)c(OC)cc1C=NN(C)c1ccccc1,73*,·,·,·,·,·
Cc1nc2oc3c(NCC4CCCO4)ncnc3c2c2c1COC(C)(C)C2 (centres undefined),4,-3,0,1,22824*,-2
Nc1ccccc1C(=O)NNc1ncc(C(F)(F)F)cc1Cl,12,-1,-16,?,22928*,-4
CCC(C)Sc1cc(-c2nc3ccccn3c2NC2CCCCC2)ccc1OC (centres undefined),29,-4,-5,-1,4371,-9
CCCCn1ccnc1C(=O)c1cccc(S(=O)(=O)N2CC(C)CC(C)C2)c1 (centres undefined),-23,-8,-10,0,16271*,-4
CC(=NNC(=S)N1CCN(C2CCCCCC2)CC1)c1ccccn1,-4,92*,4,82*,4342,74*
O=C(COc1ccc(N2CC(C(=O)O)CC2=O)cc1)Nc1cccc(C(F)(F)F)c1 (centres undefined),-14,1,3,?,23245*,-1
COc1ccccc1OCc1nnc(SCC(=O)N2CCCCC2)o1,-9,-1,-1,-1,5499,3
COc1ccccc1C1Nc2ccccc2NC2=C1C(=O)CC(C)(C)C2 (centres undefined),-10,3,-18,-1,3659,37*
Cc1nn(CCOc2ccccc2)c(=O)n1-c1ccccc1,7,-4,-2,0,22975*,-1
CC(C)(C)c1ccc(C(=O)N/C(=C/c2ccco2)C(=O)NCCCn2ccnc2)cc1,63*,·,·,·,·,·
CCOc1ccccc1N1CCN(Cc2cccc(OC)c2O)CC1,-2,-3,-3,?,17870*,-11
SMILES,SSB-PriA inh,Anthrax LF inh2,MazF activator,BoNT-A LC inh2,Bead autofluor,BoNT F protease
Cn1c(=O)oc2cc(S(=O)(=O)N3CCN(c4ccc(F)cc4)CC3)ccc21,-16,-3,46,0,3649,-1
CCOC(=O)C1CCc2sc(NC(=O)C3CN(c4ncnc5c4nnn5C)C3)nc21 (centres undefined),-15,·,·,·,·,·
O=C(O)c1ccc(C(=O)O)c(C(=O)c2ccccc2)c1,-8,1,5,-3,17146*,-5
CC(/C=N/NC(=O)c1cc(-c2ccncc2)nc2ccccc12)=C\c1ccco1,·,-6,-5,1,16302*,-1
C=CCNc1sc(C(=O)c2ccccc2)c(N)c1-c1nc2ccccc2s1,54*,-1,10,15,5731,-17
COc1ccc(NC(=O)CN2CCN(S(=O)(=O)c3ccc(F)cc3)CC2)cc1,-14,·,·,·,·,·
CCOc1cc2c(cc1/C=C/c1noc(C)c1[N+](=O)[O-])OC(C)C2 (centres undefined),-8,4,370*,15,11411,27
O=C(NCCCN1CCN(Cc2ccccc2)CC1)C1CCN(S(=O)(=O)N2CCC3(CC2)OCCO3)CC1,-10,4,3,-5,21569*,23
CCc1cccc(C)c1N(C(=O)Cn1c(CO)nc2ccccc21)[C@@H](C)COC,-4,·,·,·,·,·
CCc1nnc(NC(=O)CSc2nnc(C)n2Cc2ccccc2)s1,-3,-8,7,-1,6940,-7
CCOC(=O)c1cc(C(=O)OCC)cc(-n2c(C)cc(C(=O)CSc3nc(C)nc4sccc34)c2C)c1,4,·,·,·,·,·
O=C(Nc1nc(-c2ccccn2)cs1)c1ccccn1,162*,·,·,·,·,·
O=C(Cn1cnc2c(cnn2C2CCS(=O)(=O)C2)c1=O)NCC1CCCO1 (centres undefined),2,·,·,·,·,·
C=CCn1c(SCCC(=O)Nc2ccc(-c3nc4ccccc4s3)cc2)nc2scc(-c3ccco3)c2c1=O,-9,·,·,·,·,·
O=C(NN1C(=O)/C(=C\c2ccco2)SC1=S)c1ccc(OC(F)F)cc1,17,·,·,·,·,·
COC(=O)[C@H](CCSC)NC(=O)NCc1ccccc1F,-8,1,-6,1,22106*,-2
O=C(NC[C@@](O)(c1ccccc1)C1CC1)C(=O)Nc1ccc(OC(F)(F)F)cc1,-18,·,·,·,·,·
COc1ccc(C(=O)CSc2nnc(-c3cc4ccccc4cc3O)n2Cc2ccco2)cc1,-3,-4,5,-1,23275*,-6
CC(C)=C1N=C(c2ccccc2)OC1=O,-13,·,·,·,·,·
CCOC(=O)CCC(=O)NCC#CCOc1ccccc1C(N)=O,-14,·,·,·,·,·
Cc1cccc(C(=O)NNC(=O)c2ccccc2Br)c1,-3,6,12,1,3428,45*
c1ccc(-c2nn3c(-c4ccco4)nnc3s2)nc1,2,0,0,0,2551,0
O=C(Cn1cnc2ccccc21)NCc1ccccc1,-14,-12,3,1,21986*,2
CN(C)c1nc(Cl)cc(N2CCOCC2)n1,-12,-1,6,1,22938*,-1
COC(=O)Cn1c2nc3ccccc3nc2c2cccc(C)c21,-21,2,-2,11,3033,8
COc1ccc(NC(=O)C(c2cc3c(cc2[N+](=O)[O-])OCO3)N2CCN(C=O)CC2)cc1 (centres undefined),0,-2,5,-2,2141,-15
